Laboratory results published in PubChem BioAssay (Tox21).
Records with an inconclusive call do not appear. Calls of active or inactive are those of the source. Calls follow the shape of the dose curve; as a rule, active = well fitted cell-killing curve with a large enough effect in the repeat runs; inconclusive = weak or mixed curves, or effect the other way; inactive = no such curve, though single readings can be large or run the other way.

experiment: qHTS assay to identify small molecule agonists of the vitamin D receptor (VDR) signaling pathway - cell viability counter screen (AID 743224); details: VDR-bla HEK293T viability, CellTiter-Glo luminescence, 16 h; series mostly up to 62.6 µM; activity change, negative = cytotoxicity: at the top concentration; also: nearly all actives have a fitted effect of over 50% in size
Method in brief: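 Luminescence from CellTiter-Glo, read after 30 min at room temperature, reports viability of VDR-bla cells treated with compounds for 16 h at 37C in the wells used for the beta-lactamase FRET read.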
% is scaled to controls: 0 for no effect and ±100 for the full control effect; potency is read from the fitted curve at half-maximal effect.

Compound | activity change, negative = cytotoxicity | Potency
CN(C)C(=O)NC1(c2ccccc2)CCN(CCC[C@]2(c3ccc(Cl)c(Cl)c3)CCCN(C(=O)c3ccccc3)C2)CC1 | -21.3% [at 29.1 µM] (inactive) | –
COc1ccc(S(=O)(=O)Nc2nnc(CC(C)C)s2)cc1 | 20.5% (inactive) | –
CN1CCN(C2=Nc3ccccc3Oc3ccc(Cl)cc32)CC1 | -3.43% (inactive) | –
CC1=NN(c2cc(Cl)c(S(=O)(=O)O)cc2Cl)C(=O)C1N=Nc1ccc(S(=O)(=O)O)cc1 (stereo unspecified) | 8.67% (inactive) | –
COc1ccc2nc(NC(=O)Nc3ccccc3)sc2c1 | -3.01% (inactive) | –
CCCCCCCCCCCCCCCCOP(=O)([O-])OCC[N+](C)(C)C | -29.7% (inactive) | –
CCCCC(=O)O[C@]1(C(=O)CO)[C@H](C)C[C@H]2[C@@H]3CCC4=CC(=O)C=C[C@]4(C)[C@@]3(F)[C@@H](O)C[C@@]21C | 12.7% (inactive) | –
CC(=O)Oc1cc(C(C)C)c(OCCN(C)C)cc1C | 9.42% (inactive) | –
CCOc1ccc(NC(N)=O)cc1 | 9.58% (inactive) | –
CC1(C)O[C@@H]2C[C@H]3[C@@H]4CCC5=CC(=O)CC[C@]5(C)[C@@]4(F)[C@@H](O)C[C@]3(C)[C@]2(C(=O)CCl)O1 | -0.867% (inactive) | –
Clc1cccc(-c2cc(Cl)cc(Cl)c2)c1 | 18.5% (inactive) | –
CCOc1ccccc1N | 1.45% (inactive) | –
Cc1cc2nc(N)sc2cc1C | -12.3% [at 81.1 µM] (inactive) | –
OCCN(CCO)CCN(CCO)CCO | 9.18% (inactive) | –
CCCCOc1cc(C(=O)NCCN(CC)CC)c2ccccc2n1 | -2.9% (inactive) | –
CCCCC1CCC(=O)O1 (stereo unspecified) | -6.43% (inactive) | –
CC(=O)Nc1ccc(C)c(Cl)c1 | 2.19% (inactive) | –
CCOc1ccc2nc(N)sc2c1 | 18.1% (inactive) | –
O=CCCc1ccccc1 | 5.35% (inactive) | –
OCC(CBr)(CBr)CBr | -7.19% (inactive) | –
CC1=C(CC(=O)O)c2cc(F)ccc2/C1=C\c1ccc(S(C)(=O)=O)cc1 | 6.07% (inactive) | –
CC(C)NC[C@@H](O)COc1cccc2ccccc12 | -24.7% (inactive) | –
CCCCCCn1c(=O)c2c(ncn2C)n(C)c1=O | 21.3% (inactive) | –
COc1cc(Cl)ccc1Cl | 5.85% [at 81.1 µM] (inactive) | –
Cc1nc(N)nc(N)c1-c1ccc(Cl)c(Cl)c1 | – | 3.35 µM (active)
COc1ccc(Nc2ccc(OC)cc2)cc1 | 2.59% [at 81.1 µM] (inactive) | –
